Experimental data as given in PubChem BioAssay AID1159580 (chemical genetic matrix, 2015).
The campaign covered roughly 5,500 compounds. About 2,000 (36%) were called active. About 18% were inconclusive and are not listed. No stated cut-off is given here; in the data, active means normalized growth mostly below about 0.91 (no sharp cut-off); inconclusive means no clear call, values can overlap the other calls; inactive means mostly above about 0.92. Some of the results follow.

Assay: chemical genetic growth profiling, strain panel (AID 1159580);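 further: tested at 20 µM; growth read once vehicle control cultures reached saturation at 30 °C; 1 = growth at the plate median or of vehicle wells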
Conditions: growth OD

Measured: normalized growth

c1ccc2c(c1)CCCC2C1=NCCN1 (stereo not given)
inactive: S. cerevisiae deletion strains, locus YKL009W, strain mrt4, stronger effect = lower value 0.995 | S. cerevisiae deletion strains, locus YKL068W, stronger effect = lower value 1 | S. cerevisiae deletion strains, locus YKL085W, strain MDH1 (second series), stronger effect = lower value 1.01 | S. cerevisiae deletion strains, locus YKL085W, strain MDH1, stronger effect = lower value 1.01 | S. cerevisiae deletion strains, locus YKL160W, strain elf1, stronger effect = lower value 1.03 | S. cerevisiae deletion strains, locus YKL190W, strain CNB1, stronger effect = lower value 1.01 | S. cerevisiae deletion strains, locus YKR001C, strain vps1, stronger effect = lower value 0.986 | S. cerevisiae deletion strains, locus YKR026C, strain gcn3, stronger effect = lower value 1.02 | S. cerevisiae deletion strains, locus YKR091W, strain srl3, stronger effect = lower value 1.03 | S. cerevisiae deletion strains, locus YLL001W, strain dnm1, stronger effect = lower value 1.03 | S. cerevisiae deletion strains, locus YLL026W, stronger effect = lower value 1.03 | S. cerevisiae deletion strains, locus YLL041C, strain sdh2, stronger effect = lower value 1.04 | S. cerevisiae deletion strains, locus YLR027C, strain aat2, stronger effect = lower value 1.02 | S. cerevisiae deletion strains, locus YLR039C, strain RIC1, stronger effect = lower value 1.03 | S. cerevisiae deletion strains, locus YLR058C, strain SHM2, stronger effect = lower value 1.01 | S. cerevisiae deletion strains, locus YLR102C, strain apc9, stronger effect = lower value 1 | S. cerevisiae deletion strains, locus YLR113W, strain HOG1, stronger effect = lower value 0.982 | S. cerevisiae deletion strains, locus YLR221C, strain rsa3, stronger effect = lower value 1.04 | S. cerevisiae deletion strains, locus YLR258W, strain gsy2, stronger effect = lower value 1.02 | S. cerevisiae deletion strains, locus YLR262C, strain YPT6 (second series), stronger effect = lower value 1.04 | S. cerevisiae deletion strains, locus YLR262C, strain YPT6, stronger effect = lower value 1.04 | S. cerevisiae deletion strains, locus YLR268W, strain sec22, stronger effect = lower value 1.03 | S. cerevisiae deletion strains, locus YLR320W, strain mms22, stronger effect = lower value 1.03 | S. cerevisiae deletion strains, locus YLR330W, strain CHS5, stronger effect = lower value 1.01 | S. cerevisiae deletion strains, locus YLR342W, strain FKS1 (second series), stronger effect = lower value 1.03 | S. cerevisiae deletion strains, locus YLR342W, strain FKS1, stronger effect = lower value 1.02 | S. cerevisiae deletion strains, locus YLR357W, strain rsc2, stronger effect = lower value 1.04 | S. cerevisiae deletion strains, locus YLR370C, strain arc18, stronger effect = lower value 1.02 | S. cerevisiae deletion strains, locus YLR371W, strain rom2, stronger effect = lower value 1.01 | S. cerevisiae deletion strains, locus YLR384C, strain iki3, stronger effect = lower value 1.03 | S. cerevisiae deletion strains, locus YLR418C, strain cdc73, stronger effect = lower value 0.98 | S. cerevisiae deletion strains, locus YML016C, strain PPZ1, stronger effect = lower value 1.01 | S. cerevisiae deletion strains, locus YML032C, strain rad52, stronger effect = lower value 1 | S. cerevisiae deletion strains, locus YML120C, strain ndi1, stronger effect = lower value 1.01 | S. cerevisiae deletion strains, locus YML124C, strain tub3, stronger effect = lower value 0.986 | S. cerevisiae deletion strains, locus YMR058W, strain fet3, stronger effect = lower value 1.02 | S. cerevisiae deletion strains, locus YMR078C, strain ctf18, stronger effect = lower value 0.997 | S. cerevisiae deletion strains, locus YMR125W, strain sto1, stronger effect = lower value 1.03 | S. cerevisiae deletion strains, locus YMR129W, stronger effect = lower value 1.02 | S. cerevisiae deletion strains, locus YMR205C, strain PFK2, stronger effect = lower value 1.05 | S. cerevisiae deletion strains, locus YMR223W, strain ubp8, stronger effect = lower value 0.985 | S. cerevisiae deletion strains, locus YMR231W, strain pep5, stronger effect = lower value 1.02 | S. cerevisiae deletion strains, locus YMR263W, strain SAP30, stronger effect = lower value 1.01 | S. cerevisiae deletion strains, locus YMR307W, strain GAS1, stronger effect = lower value 1 | S. cerevisiae deletion strains, locus YNL067W, strain RPL9B, stronger effect = lower value 1 | S. cerevisiae deletion strains, locus YNL071W, strain lat1, stronger effect = lower value 1.03 | S. cerevisiae deletion strains, locus YNL128W, strain TEP1, stronger effect = lower value 1.02 | S. cerevisiae deletion strains, locus YNL153C, strain GIM3, stronger effect = lower value 1.06 | S. cerevisiae deletion strains, locus YNL175C, strain NOP13, stronger effect = lower value 0.995 | S. cerevisiae deletion strains, locus YNL183C, strain NPR1, stronger effect = lower value 0.953 | S. cerevisiae deletion strains, locus YNL197C, strain WHI3, stronger effect = lower value 1 | S. cerevisiae deletion strains, locus YNL209W, strain ssb2, stronger effect = lower value 1.02 | S. cerevisiae deletion strains, locus YNL224C, strain SQS1, stronger effect = lower value 1 | S. cerevisiae deletion strains, locus YNL233W, strain BNI4, stronger effect = lower value 1.01 | S. cerevisiae deletion strains, locus YNL248C, strain rpa49, stronger effect = lower value 1.02 | S. cerevisiae deletion strains, locus YNL250W, strain rad50, stronger effect = lower value 0.998 | S. cerevisiae deletion strains, locus YNL271C, strain bni1, stronger effect = lower value 0.998 | S. cerevisiae deletion strains, locus YNL298W, strain CLA4, stronger effect = lower value 1.02 | S. cerevisiae deletion strains, locus YNL307C, strain MCK1, stronger effect = lower value 0.995 | S. cerevisiae deletion strains, locus YNL322C, strain KRE1 (second series), stronger effect = lower value 1.03 | S. cerevisiae deletion strains, locus YNL322C, strain KRE1, stronger effect = lower value 1.01 | S. cerevisiae deletion strains, locus YNR049C, strain mso1, stronger effect = lower value 1.02 | S. cerevisiae deletion strains, locus YNR052C, strain pop2, stronger effect = lower value 1.01 | S. cerevisiae deletion strains, locus YOL006C, strain TOP1, stronger effect = lower value 0.988 | S. cerevisiae deletion strains, locus YOL012C, strain htz1 0.923 | S. cerevisiae deletion strains, locus YOL147C, strain pex11, stronger effect = lower value 0.989 | S. cerevisiae deletion strains, locus YOR001W, strain rrp6, stronger effect = lower value 1.02 | S. cerevisiae deletion strains, locus YOR061W, strain CKA2, stronger effect = lower value 1.01 | S. cerevisiae deletion strains, locus YOR069W, strain VPS5, stronger effect = lower value 1.01 | S. cerevisiae deletion strains, locus YOR070C, strain gyp1, stronger effect = lower value 1.02 | S. cerevisiae deletion strains, locus YOR080W, strain dia2, stronger effect = lower value 1.04 | S. cerevisiae deletion strains, locus YOR083W, strain WHI5 (second series), stronger effect = lower value 1.02 | S. cerevisiae deletion strains, locus YOR083W, strain WHI5, stronger effect = lower value 1.03 | S. cerevisiae deletion strains, locus YOR106W, strain vam3, stronger effect = lower value 1.03 | S. cerevisiae deletion strains, locus YOR136W, strain idh2, stronger effect = lower value 0.994 | S. cerevisiae deletion strains, locus YOR144C, strain elg1, stronger effect = lower value 0.993 | S. cerevisiae deletion strains, locus YOR184W, strain ser1, stronger effect = lower value 0.99 | S. cerevisiae deletion strains, locus YOR231W, strain MKK1, stronger effect = lower value 0.978 | S. cerevisiae deletion strains, locus YOR265W, strain rbl2, stronger effect = lower value 1.02 | S. cerevisiae deletion strains, locus YOR270C, strain vph1, stronger effect = lower value 1.07 | S. cerevisiae deletion strains, locus YOR290C, strain snf2, stronger effect = lower value 1.04 | S. cerevisiae deletion strains, locus YOR316C, strain cot1, stronger effect = lower value 1 | S. cerevisiae deletion strains, locus YPL051W, strain arl3, stronger effect = lower value 1.03 | S. cerevisiae deletion strains, locus YPL055C, strain LGE1, stronger effect = lower value 0.995 | S. cerevisiae deletion strains, locus YPL078C, strain atp4, stronger effect = lower value 1.01 | S. cerevisiae deletion strains, locus YPL106C, strain sse1, stronger effect = lower value 1.06 | S. cerevisiae deletion strains, locus YPL240C, strain hsp82, stronger effect = lower value 1.01 | S. cerevisiae deletion strains, locus YPL241C, strain CIN2, stronger effect = lower value 1.01 | S. cerevisiae deletion strains, locus YPL256C, strain CLN2, stronger effect = lower value 0.959 | S. cerevisiae deletion strains, locus YPR119W, strain clb2, stronger effect = lower value 1.01 | S. cerevisiae deletion strains, locus YPR141C, strain kar3, stronger effect = lower value 0.981 | S. cerevisiae deletion strains, locus YPR163C, strain tif3, stronger effect = lower value 1 | S. cerevisiae deletion strains, locus YPR167C, strain met16, stronger effect = lower value 1 | S. cerevisiae deletion strains, strain wtn01, stronger effect = lower value 0.996 | S. cerevisiae strains, strain wild type, stronger effect = lower value 1.02
